For orientation: AC50 means the concentration at which the activity in the assay is half-maximal.

SMILES strings stand for the structures. Activity calls are given as the source filed them. Rule for the calls, unless noted: active = hit-call score of the fitted dose curve at least 0.9, where 1 is the maximum; inactive = score below 0.9.

Our source for the outcome and AC50 values is PubChem BioAssay (EPA / NIEHS).

Assay [1] deals with Peroxisome proliferator-activated receptor gamma (Homo sapiens) (UniProt P37231). Briefly: OT_PPARg_PPARgSRC1_1440: Odyssey Thera (OT) 24-hour Protein-Complementation Assay for Peroxisome Proliferator-activated Receptor Gamma/ SRC-1 Co-activator (AID 2283388; active = hit-call score of the fitted dose curve at least 0.9, where 1 is the maximum;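 note: nuclear to cytoplasmic ratio of reconstituted Venus YFP fluorescence in fixed imaged cells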). In outline: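 Protein-fragment complementation between PPARg and coactivator SRC-1 was measured by fluorescence imaging in transiently transfected HEK293T cells after 24 h treatment. Signal was quantified as N/C ratio in the 488 nm channel, with DMSO as negative control.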

Assay [2] in a line: CEETOX_H295R_OHPREG: CeeTox H295R High-throughput Steroidogenesis Assay for OH-Pregnenolone (OHPREG) (AID 2283434). The conditions noted are these: actives raise or lower the signal. In outline: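 Hormone levels in spent medium were measured by tandem mass spectrometry following liquid-liquid extraction. Cells (H295R) had been forskolin-stimulated (10 uM, 48 h) before a 48 h chemical exposure at 0.1% DMSO, with activity fitted in both directions against DMSO.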

Assay [3] in a line: CEETOX_H295R_OHPROG: CeeTox H295R High-throughput Steroidogenesis Assay for OH-Progesterone (OHPROG) (AID 2283435).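 For AC50: human adrenal H295R cells primed 48 h with 10 µM forskolin; 17alpha-hydroxyprogesterone secreted into medium measured by HPLC-MS/MS.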 The conditions noted are these: actives raise or lower the signal. The procedure, abridged:
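Secreted 17alpha-hydroxyprogesterone is read by tandem MS from media of forskolin-primed H295R cells dosed with chemical for 48 h. Activity is fitted in both directions against DMSO baseline; cytotoxic concentrations are re-tested diluted.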

Assay [4] in a line: CEETOX_H295R_11DCORT: CeeTox H295R High-throughput Steroidogenesis Assay for 11-Deoxycortisol (11DCORT) (AID 2283432).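 For AC50: human adrenal H295R cells prestimulated with 10 µM forskolin for 48 h; 11-deoxycortisol secreted into the medium measured by LC-MS/MS.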 The conditions noted are these: actives raise or lower the signal. In outline:
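Adrenal carcinoma line H295R, run per OECD 456 with minor changes, was forskolin-stimulated (10 uM, 48 h) before a 48 h chemical exposure at 0.1% DMSO. Secreted 11-deoxycortisol was quantified by HPLC-MS/MS.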

Assay [5] is described as follows: CEETOX_H295R_CORTIC: CeeTox H295R High-throughput Steroidogenesis Assay for Corticosterone (CORTIC) (AID 2283437).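 For AC50: human H295R adrenal cells prestimulated with forskolin before chemical exposure.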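 Note: corticosterone secreted into medium quantified by mass spectrometry.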 The conditions noted are these: actives raise or lower the signal. In outline:
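Corticosterone secreted into medium is measured by reverse-phase HPLC with tandem MS following liquid-liquid extraction. Cells are forskolin-stimulated (10 uM, 48 h) before 48 h test exposure; activity fitted in both directions against DMSO.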

Assay [6] in a line: CEETOX_H295R_CORTISOL: CeeTox H295R High-throughput Steroidogenesis Assay for Cortisol (AID 2283438).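 Note: cortisol secreted into medium quantified by LC-MS/MS.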 The conditions noted are these: actives raise or lower the signal. The procedure, abridged:
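Human adrenocortical H295R cells (passage ≤10) received test chemicals for 48 h after forskolin priming. Secreted cortisol was measured by LC-MS/MS.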

The nature of assay [7]: CEETOX_H295R_DOC: CeeTox H295R High-throughput Steroidogenesis Assay for DOC (AID 2283439). The conditions noted are these: actives raise or lower the signal. In outline: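 Secreted DOC was quantified from H295R media by HPLC-MS/MS after 48 h chemical exposure following 48 h forskolin (10 uM) prestimulation. Values were fitted in both directions relative to DMSO, the negative control and baseline.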

Assay [8] in a line: CEETOX_H295R_ANDR: CeeTox H295R High-throughput Steroidogenesis Assay for Androstenedione (ANDR) (AID 2283436).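 Note: human H295R adrenal cells exposed for 48 h with androstenedione measured in medium.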 The conditions noted are these: actives raise or lower the signal. In outline: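 Read-out is androstenedione secreted into medium, measured by tandem mass spectrometry after liquid-liquid extraction. Cells were H295R, dosed for 48 h per modified OECD 456; activity fitted in both directions relative to DMSO.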

A short description of assay [9]: CEETOX_H295R_ESTRADIOL: CeeTox H295R High-throughput Steroidogenesis Assay for Estradiol (AID 2283440).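 Note: estradiol secreted into medium quantified by LC-MS/MS after dansyl derivatisation.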 The conditions noted are these: actives raise or lower the signal. As to the method:
CEETOX_H295R is a cell-based, multiplexed-readout assay that uses H295R, a human adrenal gland cell line, with measurements taken at 48 hours after chemical dosing in a 96-well plate.CEETOX_H295R_ESTRADIOL is one of 23 assay component(s) measured or calculated from the CEETOX_H295R assay. It is designed to make measurements of hormone induction, a form of inducible reporter, as detected with absorbance signals by HPLC-MS-MS technology.Data from the assay component CEETOX_H295R_ESTRADIOL was analyzed into 1 assay endpoint. This assay endpoint, CEETOX_H295R_ESTRADIOL, was analyzed with bidirectional fitting relative to DMSO as the negative control and baseline of activity. […]
Cell culture and media preparation procedures were conducted in accordance with OECD Test No. 456 guidelines, with minor modifications. […] For steroid quantification, media samples were shipped to OpAns, LLC (Durham, NC) on dry ice, and samples were thawed to room temperature prior to liquid-liquid extraction. […] Steroid hormones were separated by HPLC, eluted using a reverse phase C18 gradient with electrospray positive ionization, followed by quantification by tandem mass spectrometry (MS/MS). Data were acquired on a MassHunter Workstation Acquisition version B03.01 (Agilent Technologies, Inc.) and processed using MassHunter Quantitative Analysis for QQQ. […]

A short description of assay [10]: CEETOX_H295R_ESTRONE: CeeTox H295R High-throughput Steroidogenesis Assay for Estrone (AID 2283441).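 Note: estrone secreted into medium measured by LC-MS/MS after dansyl derivatization.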 The conditions noted are these: actives raise or lower the signal. In outline:
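H295R cells; 48 h forskolin (10 uM) prestimulation; 48 h compound exposure, 0.1% DMSO final. Medium estrone: MTBE extraction, dansyl derivatization, HPLC-MS/MS. Bidirectional fit vs DMSO.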

Sequence of Peroxisome proliferator-activated receptor gamma (Homo sapiens) (P37231 whole entry, looked up, the tested form may be a part): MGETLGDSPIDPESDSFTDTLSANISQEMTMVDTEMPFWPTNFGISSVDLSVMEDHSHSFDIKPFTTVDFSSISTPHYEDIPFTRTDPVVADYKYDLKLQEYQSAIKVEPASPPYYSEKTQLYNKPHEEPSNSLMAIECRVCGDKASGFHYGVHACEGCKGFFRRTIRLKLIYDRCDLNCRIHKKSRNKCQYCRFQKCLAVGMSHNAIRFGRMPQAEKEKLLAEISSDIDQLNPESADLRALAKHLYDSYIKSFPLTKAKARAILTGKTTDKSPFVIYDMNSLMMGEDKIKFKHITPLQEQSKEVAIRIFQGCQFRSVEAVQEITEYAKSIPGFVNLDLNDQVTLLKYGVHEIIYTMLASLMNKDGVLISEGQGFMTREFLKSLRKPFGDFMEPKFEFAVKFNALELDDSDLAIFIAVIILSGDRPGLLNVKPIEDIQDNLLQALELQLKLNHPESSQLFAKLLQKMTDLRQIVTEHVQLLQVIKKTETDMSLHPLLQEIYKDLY

For `CCc1cccc(C)c1N(C(=O)CCl)C(C)COC` (configuration not stated), the molecule was classed as inactive in assay [1], in [2] and in assay [3].

As to `COP(=O)(NC(C)=O)SC` (configuration not stated), the molecule was called inactive in assay [1], in assay [4], in [3], in [5], in assay [6] and in assay [7].

Consider `C#CC(C)(C)NC(=O)c1cc(Cl)cc(Cl)c1`, for which the half-maximal activity concentration (AC50) in [4] was 19.1 µM (active); in assay [2], 13.4 µM (active); in [3], 23.7 µM (active); in assay [7] it was 7.45 µM (active). In addition, the result in assay [5] and in assay [6] was inactive.

With `CCOP(=S)(OCC)Oc1ccc2c(C)c(Cl)c(=O)oc2c1`, the molecule was called inactive in assay [1], in assay [2], in assay [5] and in assay [6]. In addition, the results for the AC50 in [4], in assay [3] and in assay [7] were 5 µM (active), 1.67 µM (active) and 1.23 µM (active), respectively.

Turning to `CCOP(=S)(OCC)Oc1cc(C)nc(C(C)C)n1`, the molecule was classed as inactive in [1], in [2] and in assay [7]. In addition, the AC50 in assay [4] was 50 µM (active); in assay [3], 6.6 µM (active); in assay [5], 36.6 µM (active); in assay [6] it was 50 µM (active).

Consider `CNC(=O)ON=C(SC)C(=O)N(C)C`, for which the molecule was classed as inactive in assay [1], in assay [2], in [3], in assay [8], in assay [9] and in assay [10].

Turning to `CNC(=O)ON=C(C)SC`, the molecule was called inactive in assay [1], in [4], in assay [2], in [3], in assay [5] and in assay [6]. Further, the molecule was called inactive in assay [7].

Consider `CCOP(=O)(NC(C)C)Oc1ccc(SC)c(C)c1` (configuration not stated), for which the molecule was called inactive in [1], in assay [5] and in assay [6]. Besides, the AC50 was 24 µM (active) in [4], 13.9 µM (active) in [2], 50 µM (active) in assay [8] and 17.4 µM (active) in assay [7].

As for `CNC(=O)Oc1cccc2c1OC(C)(C)O2`, the result in assay [1], in assay [4], in [2], in assay [5], in assay [6] and in assay [7] was inactive. Also, the AC50 in [3] was 30.9 µM (active).

On to `C[Si](Cn1cncn1)(c1ccc(F)cc1)c1ccc(F)cc1`, for which the molecule was classed as inactive in assay [1], in assay [2] and in assay [3].

`CN(C)NC(=O)CCC(=O)O`: the molecule was classed as inactive in [1], in assay [2] and in assay [3].
